# Compound activity from PubChem BioAssay.
# Shown are actives, neighbours in structure and some others; about 10% of the full set was active somewhere.
# hNpr1 antagonist: human Npr1 receptor antagonism. P16066. HEK293 hNpr1 GloSensor cGMP, ANP-stimulated luminescence. Potency, µM (doses to about 46.3 µM), for inactives: top-dose activity change, negative = inhibition, most hits filed as inhibitors. actives 1.6% (n = 76,000). AID 1347048; calls by dose curve; further: nearly all actives have a fitted effect of over 60% in size
#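 HEK293 cells stably expressing human Npr1 and cGMP GloSensor pGS-40F, loaded 2 h with 2% GloSensor reagent, given compound 30 min at room temperature. Luminescence read before and 20 min after 0.1 nM hNppA.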
# HEK cytotox: HEK 293 cell cytotoxicity | HEK 293 viability, ATP luminescence (CellTiter-Glo), 48-72 h | Potency, µM (doses to about 115 µM), without a hit: at the highest dose activity change, negative = cytotoxicity, hits mostly inhibitors | actives 6.6% (n = 94,000); further: nearly all actives have a fitted effect of over 60% in size
#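 Read-out: CellTiter-Glo ATP luminescence. Cells: HEK 293, 250 cells/well. Exposure: 48 or 72 hr, 37 degree Celsius.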
# FLuc inh: Photinus pyralis luciferase inhibition; P08659; Potency, µM (highest dose often 115 µM), actives largely listed as inhibitors; actives 2.5% (n = 76,000); purified P. pyralis luciferase, luminescence, biochemical; further: nearly all actives have a fitted effect of over 65% in size
#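 FLuc 10nM, D-luciferin 10uM, ATP 10uM, Mg acetate 10mM, Tris acetate pH 7.5, Tween/BSA; cpd qHTS; enzyme added last; CCD luminescence.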
# GPT2 inh: inhibitors of human GPT2 alanine aminotransferase; Q8TD30; Recombinant GPT2, coupled pyruvate oxidase/HRP Amplex Red fluorescence; Potency, µM (highest dose often 57.7 µM), inactives show top-dose activity change, negative = inhibition, hits mostly inhibitors; actives 0.25% (n = 100,000); further: nearly all actives have a fitted effect of over 60% in size
#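 Fluorescence of coupled pyruvate oxidase/HRP/Amplex Red system (50uM Amplex, 30 min, dark) reports pyruvate formed by GPT2. Enzyme reaction: 10ng/uL GPT2, 2mM L-alanine, 250uM a-KG, 30 min room temperature, pH 7.5; 50uM AOA control.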
# 3T3 cytotox: kills NIH 3T3 cells; Potency, µM (highest dose often 96.7 µM), for inactives: top-dose activity change, negative = cytotoxicity, hits mostly inhibitors; NIH 3T3 viability, CellTiter-Glo ATP luminescence, 48-72 h; actives 4.3% (n = 94,000); further: nearly all actives have a fitted effect of over 55% in size
#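 ATP-dependent luminescence (CellTiter-Glo) served as the viability signal for NIH 3T3 cells treated with compound for 48 or 72 hr at 37 °C.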
# Numbers without * were called inactive; i = inactive; ? = inconclusive; nt = no result shown; ! = not active in a repeat; [ ] = another dose, or the depositor's remark. Unless noted, the call rests on the fitted dose curve; in most records, active means well fitted curve in the direction sought with a large enough effect; inconclusive means small, poorly fitted or top-dose-only effect, or another doubt; inactive means no such curve, though single readings can be large; an effect the other way counts as inactive or inconclusive. On the % scale 0 is the no-effect control and ±100 the full control effect; potency means the concentration at half of the fitted maximal effect.
SMILES,hNpr1 antagonist,HEK cytotox,FLuc inh,GPT2 inh,3T3 cytotox
CC(=O)N1Cc2ccccc2CC2(CCCCN2CC2CCOCC2)C1 (stereo not given),nt,i,nt,i,i
Cc1cccc(C(=O)N2CCC3(CC2)CC(Cc2ccc(F)cc2)CCO3)c1 (stereo not given),-16%,45µM*,i,-8%,?
c1c[nH]c(-c2nc3ccncc3[nH]2)c1,-18%[70.6 µM],-27%[230 µM],?,-15%[88.5 µM],-29%[174 µM]
COc1ccc(C(=O)NC2CCCN(c3cc(-c4ccccc4)[nH]n3)C2)cc1OC (stereo not given),-10%,?,28µM*,-8%,-29%
CCOC(=O)C1(C/C=C/c2ccccc2)CCCN(C(=O)C2CCOCC2)C1 (stereo not given),-25%,89µM*,i,1%,-7%
Cc1cc(C)cc(-c2ccc(CN3CCCC(NC(=O)Cc4cccc(Cl)c4)C3)cc2)c1 (stereo not given),nt,25µM*,nt,i,?
CCC(C)NC(=O)C1CCCN1Cc1cccc(-c2ccc(C)c(Cl)c2)c1 (stereo not given),nt,22µM*,nt,nt,35µM*
Cc1cccc(CC(=O)NC2CCN(c3cc(-c4cccs4)[nH]n3)C2)c1 (stereo not given),-16%,35µM*,i,?,?
COc1ccc(OCC(O)CN2CCC(=O)N(C/C=C/c3ccccc3)CCc3ccccc32)cc1 (stereo not given),nt,28µM*,nt,-11%[27.3 µM],?
CN(C)c1ccc(CN2Cc3[nH]cnc3C[C@H]2c2nc(-c3ccncc3)no2)cc1,1%[70.6 µM],-26%[172 µM],i,-7%[88.5 µM],?
O=C(NCc1ccc(F)cc1)N1CC(Oc2ccc(-c3noc(-c4ccccc4)n3)cc2)C1,14µM*,?,?,-17%,?
COc1ccccc1-c1cccc(CN2CCC(NC(=O)c3ccc(C(F)(F)F)cc3)CC2)c1,nt,22µM*,nt,-6%,25µM*
CCOC(=O)[C@H]1[C@@H](O)C(=O)NC12CCN(C(=O)c1ccc(C)cc1)CC2,nt,-3%,nt,nt,?
COc1ccccc1C(=O)Nc1ccc(C(O)[C@H]2COCC(=O)N2C)cc1 (stereo not given in full),-8%[70.6 µM],-2%[172 µM],i,0%[88.5 µM],-15%[138 µM]
Cc1csc(Nc2ccc3c(n2)CN(Cc2ccccc2C)C(=O)CO3)n1,?,25µM*,i,2%[88.5 µM],25µM*
CN(Cc1ccc2nonc2c1)C(=O)C1CCN(C(=O)C2CCCC2)CC1,0%,?,i,i,40µM*
COc1ccc(CNC(=O)C2Cn3cccc3C(=O)N2Cc2cccnc2)cc1OC (stereo not given),-7%,-26%,i,i,-15%
CC(C)C[C@@H]1N[C@H](C(=O)O)Cc2cn(Cc3nccn3C)c3cccc1c23,-7%,-8%,i,?,-11%
CCC(C)(C)NC(=O)c1ccc(-c2nnc3ccc(NC(=O)C4CC4)cn23)cc1,-6%,?,i,i,-23%
O=C(NC1CCCN(c2cc(-c3ccc(F)cc3)[nH]n2)C1)c1ccsc1 (stereo not given),-19%,?,?,i,?
CN1[C@@H](CCC(=O)Nc2ccccc2)CNC(=O)[C@@H]2[C@H]1CCN2Cc1csnn1,3%[70.6 µM],-3%[172 µM],i,-12%[88.5 µM],-8%[174 µM]
O=C(NC1C=CS(=O)(=O)C1)c1ccc2nc(-c3ccc(F)cc3)cn2c1 (stereo not given),4%,45µM*,40µM*,0%,?
CCc1csc(CNC(=O)c2ccc(N(C)Cc3cnn(C)c3)nc2)n1,3%,7%,i,i,-1%
Cc1cc2cc(-c3c(C)noc3C)nc(-c3ccccc3)c2o1,6%[70.6 µM],?,i,i,?
COc1ccc(Nc2ccnc(N3CCC(N[S+](=O)([O-])c4ccc(C)cc4)CC3)n2)cc1,nt,28µM*,nt,i,25µM*
SMILES,hNpr1 antagonist,HEK cytotox,FLuc inh,GPT2 inh,3T3 cytotox
CCOc1cc(C(=O)N2CCC[C@H]2c2nc(-c3ccccc3Cl)no2)cc(OCC)c1OCC,2%,?,i,i,?
CCCCn1c(=O)c(C(=O)NCc2cccc(Cl)c2)nc2cccnc21,nt,?,nt,i,35µM*
Cc1ccc2nc(CO[C@H]3CN(C(=O)C4CC4)C[C@H]3F)[nH]c2c1,-15%[70.6 µM],-8%[172 µM],28µM*,?,-16%[138 µM]
CCOc1ccccc1C(=O)N1CCC(Oc2nccnc2N(C)C)C1 (stereo not given),0%,?,32µM*,i,-5%
CC(C)NC[C@H](O)c1ccc(O)c(O)c1,nt,nt,nt,3.5µM*!,nt
CC12CCC(CC1)C(C)(C)O2,nt,nt,nt,4%,nt
CNC(=O)[C@@H]1C[C@H]2CN(C)C(=O)c3cccc(c32)N1C(=O)COc1ccccc1,nt,?,nt,i,-9%[46.1 µM]
N#Cc1cccc(CN[C@H]2CO[C@H]3[C@@H]2OC[C@@H]3n2cc(-c3ccccn3)nn2)c1,-19%[70.6 µM],?,?,i,?
CC(=O)NC[C@H]1CCN(Cc2ccc(F)c(Cl)c2)C[C@H]1N(C)C,9%,-16%,i,i,-12%
COc1cccc(C(=O)Nc2cc(-c3cccnc3)nn2-c2ccccc2)c1,nt,?,nt,-7%,?
COCCN[C@@H]1C[C@@H]2c3[nH]c4ccccc4c3C[C@@H](C(=O)OC)N2[C@H](c2ccccc2)C1,?,28µM*,?,5%[88.5 µM],32µM*
O=C1NC(=NC2CCCC2)C2(CCN(Cc3ccc(F)cc3)C2)N1c1cccnc1 (stereo not given),nt,-15%,nt,-4%,22µM*
O=C(c1cccc(F)c1)N1CCCN(c2cc(-c3ccc(F)cc3)[nH]n2)CC1,-1%,?,i,2%,-19%
Cc1ccc(-c2nnc3ccc(NCCN(C)C)nn23)nc1,0%[70.6 µM],0%[172 µM],i,-11%[88.5 µM],?
CCC(C)NC(=O)c1ccc(-c2ccc(N3CCSCC3)nc2)cc1 (stereo not given),-11%,-3%,?,-2%,-5%
COCCNC(=O)c1cc(-c2ccccc2F)cc2c1OCCN2Cc1cccnc1,-18%[70.6 µM],?,i,2%[88.5 µM],89µM*
O=C(Nc1cccc(Cl)c1)c1cc(-c2ccc[nH]2)n[nH]1,?,-3%,1.6µM*,i,-3%
COCC(=O)N[C@H]1C[C@@H](Cc2cc(-c3ccc(OC)cc3)on2)C1(C)C,-14%[70.6 µM],35µM*,?,?,56µM*
COc1ccc2nc([C@H]3CCN(Cc4cccc(OC(F)(F)F)c4)C3)[nH]c2c1,?,100µM*,?,-14%[88.5 µM],89µM*
O=C(c1nnc(COc2ccc(OC(F)(F)F)cc2)n1-c1ccccc1)N1CCC[C@@H]1C(c1ccccc1)c1ccccc1,4%,?,i,-4%,4.5µM*
